In the library only some 14% were active in any assay of this set; here they are far more common.
Giardia FBPA inh: blocks Giardia fructose-bisphosphate aldolase activity; A8B2U2; 290,000 compounds, 0.71% hits; Potency, µM (top dose mostly 59.6 µM), usual class: inhibitors; purified Giardia FBPA; note: nearly all actives have a fitted effect of over 55% in size
Target sequence (A8B2U2 whole entry, looked up): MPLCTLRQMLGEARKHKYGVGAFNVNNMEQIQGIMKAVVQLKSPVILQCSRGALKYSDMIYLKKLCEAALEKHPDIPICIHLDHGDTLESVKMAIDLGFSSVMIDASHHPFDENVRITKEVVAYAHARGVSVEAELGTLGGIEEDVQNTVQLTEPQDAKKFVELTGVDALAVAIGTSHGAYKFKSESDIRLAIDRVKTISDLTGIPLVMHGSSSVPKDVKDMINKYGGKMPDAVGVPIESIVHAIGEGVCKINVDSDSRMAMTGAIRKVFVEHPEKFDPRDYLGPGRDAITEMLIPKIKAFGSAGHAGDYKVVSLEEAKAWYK
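40 nM FBPA preincubated 10 min at RT with compound (up to 57.5 uM final), then substrate plus GAPDH/TPI/NAD/arsenate coupling and diaphorase/resazurin added. Fluorescence read after 20 min at RT, 525/598 nm.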
Pf growth 48h: inhibits P. falciparum growth in the first generation, 48 h; P. falciparum luciferase growth in erythrocytes, 48 h; Potency, µM (top dose mostly 28.7 µM), actives largely listed as inhibitors; 310,000 compounds, 5.9% hits
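Growth was read as firefly luciferase luminescence after a 48 h, 37 C, 5% CO2 exposure of compounds to reporter-bearing P. falciparum cultures (0.1% parasitemia, 2% hematocrit final) in Albumax-supplemented RPMI 1640.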
Sm TGR block: S. mansoni TGR enzyme inhibition. Q962Y6. Potency, µM (titrated, usually from 114 µM), hits mostly inhibitors. 360,000 compounds, 3% hits. AID 485364. purified TGR, DTNB reduction, TNB absorbance 405 nm; note: nearly all actives have a fitted effect of over 60% in size
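First, TGR (20 nM dispensed) and NADPH were mixed with compound. Second, a 15 min room-temperature incubation followed. Third, further NADPH and then DTNB were added to start the reaction. Finally, TNB absorbance was monitored kinetically.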
Pf growth 96h: P. falciparum growth inhibition at 96 hours. P. falciparum luciferase reporter growth, 96 h. Potency, µM (doses to about 28.7 µM), actives largely listed as inhibitors. 320,000 compounds, 6.9% hits. AID 504834
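Two-generation exposure (96 h) targets delayed-death phenotype. Reporter parasites carrying integrated firefly luciferase, in red cells at 2% hematocrit and 0.05% parasitemia final, kept at 37 C, 5% CO2; luminescence loss indicates inhibition.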
HCMV antiviral: human cytomegalovirus inhibition | HFF cells, HCMV-luciferase reporter, 72 h; stronger effect = lower value | activity change, negative = inhibition, % at 57.5 µM | 410,000 compounds, 4.5% hits | AID 1259415; in the data active = activity change below about -60%; inconclusive = no clear call, values can overlap the other calls; inactive = above about -39%
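Steps: HFFs plated, 16 h 37C; compounds added; HCMV-luciferase added to MOI 1 PFU/cell; 72 h 37C; OneGlo reagent, 5 min room temperature; luminescence read, normalized to controls.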
Of the large screens only hits and unclear results are named; the others gave an inactive call. Unless noted, calls come from the whole dose curve; as a rule, active = well fitted curve in the direction sought with a large enough effect; inconclusive = small, poorly fitted or top-dose-only effect, or another doubt; inactive = no such curve, though single readings can be large; an effect the other way counts as inactive or inconclusive.

COc1cc(/C=C/C(=O)OCC(=O)NCc2ccco2)ccc1O	Pf growth 48h inconclusive, Sm TGR block 28µM (no result: Giardia FBPA inh)
C[C@H]1CN(S(=O)(=O)C(C)(C)C)[C@@H](CCO)/C1=C\c1ccccc1	none (no result: Giardia FBPA inh, Pf growth 48h, Sm TGR block, Pf growth 96h)
O=C(CC(C(=O)N1CCc2ccccc21)n1ccnc1)NCc1ccccc1 (centres undefined)	none (no result: Pf growth 48h)
COC(=O)CSc1nc2sc3c(c2c(=O)n1Cc1ccccc1)CCC(C(C)(C)C)C3 (centres undefined)	none (no result: Giardia FBPA inh, Pf growth 48h, Pf growth 96h)
COc1ccc(N/N=C/c2c(C(=O)O)ccc3ccccc23)cc1	Pf growth 48h 2.6µM, Sm TGR block inconclusive, Pf growth 96h 7.4µM, HCMV antiviral -100
Cc1ccc(N2C(=O)N(CC(=O)Nc3ccc(C)c(C)c3)C(=O)C2C)cc1 (centres undefined)	none (no result: Giardia FBPA inh)
CC(CCc1ccc(O)cc1)NC1C2CC3CC(C2)CC1C3 (centres undefined)	Pf growth 48h 13µM
Cc1ccc(NC(=O)C2CC2c2ccccc2)c([N+](=O)[O-])c1 (centres undefined)	Pf growth 96h inconclusive
Cc1cc2c(SCC(=O)NCC3CCCO3)ncnc2s1 (centres undefined)	none
COc1ccc(C(=O)N/N=C/c2ccc(OC)c(CSc3ccccn3)c2)cc1	HCMV antiviral -64.6
Cc1cc2ccccc2cc1C(=O)c1ccccc1	none (no result: Giardia FBPA inh, Pf growth 48h, Sm TGR block, Pf growth 96h)
O=C1c2[nH]nc(-c3ccccc3O)c2C(c2cccc(Br)c2)N1Cc1ccncc1 (centres undefined)	HCMV antiviral -82 (no result: Giardia FBPA inh, Pf growth 48h, Pf growth 96h)
O=C(CCN1C(=O)COc2ccccc21)NCCCN1CCN(c2ccccc2F)CC1	Pf growth 96h 2.6µM
NNC(=O)C1CC1c1ccccc1 (centres undefined)	Pf growth 96h 9.3µM
Cc1c(C(=O)NCc2cccnc2)oc2ccc(S(=O)(=O)N3CCCCCC3)cc12	Pf growth 48h 9.3µM
CCCCCSc1cc(OC)c(CCN)cc1OC	Pf growth 48h inconclusive, Pf growth 96h inconclusive, HCMV antiviral -70
O=C(NCCCN1CCCC1)c1ccc(Cn2c(=S)[nH]c3ccc(Br)cc3c2=O)cc1	Pf growth 48h 13.1µM, Sm TGR block 44.7µM
CCc1nc(Nc2cccc(F)c2)c2oc3ccccc3c2n1	Giardia FBPA inh inconclusive, Pf growth 48h inconclusive, Pf growth 96h inconclusive
CC(C)C[C@H]1COc2cc(N3CCOCC3)ccc2S(=O)(=O)N1	none (no result: Giardia FBPA inh, Pf growth 48h, Sm TGR block, Pf growth 96h)
CCOc1ccc(C(=O)OC2CCCN(C)C2)cc1 (centres undefined)	Pf growth 96h 10µM
c1ccc(C2Oc3ccccc3C3CC(c4cccs4)=NN32)cc1 (centres undefined)	Sm TGR block inconclusive
CCOc1ccc2c(c1)nc(SCC(=O)c1cccs1)n2C	Sm TGR block inconclusive, Pf growth 96h inconclusive
O=C1NC[C@H](Cc2ccccc2)N(C[C@H]2CCCN2C[C@H](Cc2ccccc2)N2C[C@H](Cc3ccc(O)cc3)N(CCc3ccccc3)C(=O)C2=O)C1=O	HCMV antiviral -73 (no result: Giardia FBPA inh, Pf growth 48h, Sm TGR block, Pf growth 96h)
CN1CCN(CC(O)Cn2c3ccccc3c3ccccc32)CC1 (centres undefined)	Giardia FBPA inh inconclusive, Pf growth 48h inconclusive
COc1ccc2ccccc2c1/C=N/Nc1ccc(Cl)c(C(=O)O)c1	Giardia FBPA inh inconclusive, Sm TGR block inconclusive, Pf growth 96h inconclusive
C/C(=N\NC(=O)C1CCCN(S(=O)(=O)c2ccccc2)C1)c1cccnc1 (centres undefined)	Pf growth 96h 9.3µM
CC1CCCN(Cc2cccc(Oc3ccccc3)c2)C1 (centres undefined)	Pf growth 48h inconclusive, HCMV antiviral -98
CCN(C(=O)CN1c2ccccc2CC1C)c1c(N)n(Cc2ccccc2)c(=O)[nH]c1=O (centres undefined)	HCMV antiviral -64
CCOC(=O)C1=C(N)OC(CCl)=C(C#N)C1c1ccsc1 (centres undefined)	Sm TGR block 13µM
COc1ccccc1OCC(=O)Nc1oc(-c2ccccc2)c(-c2ccccc2)c1C#N	none (no result: Pf growth 96h)
COc1ccc(C(=O)NCC(c2cccs2)N2CCc3ccccc32)c(OC)c1 (centres undefined)	Pf growth 48h 10.4µM, Pf growth 96h 5.22µM (no result: Giardia FBPA inh)
CCOC(=O)C1=C(c2ccccc2)NC(SCC(=O)Nc2ccc(C)cc2)=C(C#N)C1c1ccco1 (centres undefined)	Pf growth 48h inconclusive (no result: Pf growth 96h)
CCOC(=O)c1cc2c(=O)n3ccccc3nc2n(Cc2ccco2)c1=NC(=O)c1ccc(C)c(C)c1	none (no result: Giardia FBPA inh, Pf growth 48h, Pf growth 96h)
